According to PubChem BioAssay AID592 (National Center for Advancing Translational Sciences (NCATS), 2007):
The whole screen tested about 59,000 compounds, of which fewer than 10 were called active. A selection follows. Values without a mark were called inactive. How the calls were made is not given here.

assay: qHTS Assay for Spectroscopic Profiling in A647 Spectral Region; conditions: Compound fluorescence, A647 channel (570/671 nm), Tris buffer; stronger effect = higher value
Excerpt: NIH Molecular Libraries Screening Centers Network [MLSCN] NIH Chemical Genomics Center [NCGC] […] Occasionally, the artifactual effect may originate from the compounds own spectral or other biophysical properties which generally tend to track its assay concentration. Pre-screening/profiling the library with respect to the compounds spectral properties should help one exclude false positives early on. While the most informative fluorescent profiling data set is obtained by performing a full excitation and emission scan of each well by using a monochromator-based plate reader, such an approach is practical only on a very limited scale as scanning each well requires long time. An alternative approach, applied here, is to perform plate reader scans using selected excitation and emission wavelength pairs to generate a multidimensional relational database that correlates compound concentration and the respective relative fluorescence intensity at a given wavelength set. A standard curve of Alexa 647 (A647) present on each plate as six-point concentration series, was used to compute a normalized fluorescence response, termed dye-equivalent concentration, for each compound at each concentration.
NCGC Assay Protocol Summary: Buffer: 100 mM Tris buffer, pH 8.0 Dye standard plate: The wells in columns 1 through 4 of a Kalypsys polypropylene 1536-well compound plate were filled with standard solutions of fluorophore corresponding to the spectral region of interest. Solutions of A647 were placed in the following wells: AC1, AD1: 3 mM, AC2, AD2: 300 uM, AC3, AD3: 30 uM, AC4, AD4: zero (DMSO), AE1, AF1: 3 uM, AE2, AF2: 900 nM, AE3, AF3: 300 nM, AE4, AF4: zero (DMSO). Assay Steps: Six uL of buffer were dispensed to 1536-well Greiner black plates. Compounds and dye standards (23 nL) were transferred via Kalypsys PinTool. The plates were incubated for 15 min at room temperature, and then read on ViewLux (Perkin-Elmer) High-throughput CCD imager using 570 nm and 671 nm excitation and emission filter set. Keywords: NIH Roadmap, MLSCN, MLI, MLSMR, qHTS, NCGC, A647, A-647, Fluorescent Profiling.

Q: With `Cc1ccccc1Nc1nc(N)nc(CN2CCN(c3ccccn3)CC2)n1` as the compound, how does the max dye-equivalent concentration read?
A: 44 nM

Q: With `COc1ccc(C(c2nnnn2Cc2cccs2)N2CCN(c3ccccc3)CC2)cc1OC` (stereo unspecified) as the compound, how does the max dye-equivalent concentration read?
A: 11 nM

Q: For `COC(=O)CNC(=O)c1ccc2c(c1)S(=O)(=O)c1ccccc1C2=O`, which max dye-equivalent concentration is on record?
A: 6.7 nM

Q: With `O=C(O)c1ccc(C(=O)c2ccccc2C(=O)O)cc1C(=O)O` as the compound, how does the max dye-equivalent concentration read?
A: 3.2 nM

Q: With `O=C(O)CSCNC(=O)CC12CC3CC(CC(C3)C1)C2` as the compound, how does the max dye-equivalent concentration read?
A: 1.2 nM

Q: For `COc1cc(C(=O)N(Cc2ccc(N(C)C)cc2)C2CCS(=O)(=O)C2)cc(OC)c1OC` (stereo unspecified), which max dye-equivalent concentration is on record?
A: 8.2 nM

Q: With `O=S(=O)(/C=C/c1ccccc1)NCCc1ccccn1` as the compound, how does the max dye-equivalent concentration read?
A: 23 nM

Q: Which max dye-equivalent concentration does the source give for `Fc1ccccc1C(c1nnnn1Cc1ccc2c(c1)OCO2)N1CCN(Cc2ccccc2)CC1` (stereo unspecified) here?
A: 3.5 nM

Q: For `Cc1cc(C)nc(SCc2nnc(SCC(=O)OC3CCCCC3)o2)n1`, which max dye-equivalent concentration is on record?
A: 1 nM

Q: For `Cc1csc(NC(=O)C2CCCN2C(=O)OCC(C)C)n1` (stereo unspecified), which max dye-equivalent concentration is on record?
A: 15 nM

Q: Which max dye-equivalent concentration does the source give for `N=C(CC(=O)Nc1ccccn1)c1ccccc1` here?
A: 36 nM

Q: Which max dye-equivalent concentration does the source give for `Cc1oc(C)c(C(=O)NCCCC(=O)O)c1C(=O)NCCCC(=O)O` here?
A: 15 nM

Q: With `Cc1c(O)c(Br)c(C)c(O)c1Br` (tested in a mixture with another compound) as the compound, how does the max dye-equivalent concentration read?
A: 36 nM

Q: With `O=C1c2ccccc2C(=O)N1CCCSc1ccccc1` as the compound, how does the max dye-equivalent concentration read?
A: 1 nM

Q: For `Cc1ccc(NC(=O)C2CCCN(S(=O)(=O)c3c(C)noc3C)C2)c(C)c1` (stereo unspecified), which max dye-equivalent concentration is on record?
A: 5.9 nM

Q: For `CCCNS(=O)(=O)c1ccc(CCC(=O)NCc2cccnc2)cc1`, which max dye-equivalent concentration is on record?
A: 46 nM

Q: Which max dye-equivalent concentration does the source give for `Cn1c(=O)[nH]c(=O)c2c1nc(CN(Cc1ccccc1)Cc1ccccc1)n2CCN1CCOCC1` here?
A: 2 nM

Q: Which max dye-equivalent concentration does the source give for `CCn1c(=O)cc(SCC(=O)NCc2ccc3c(c2)OCO3)c2ccccc21` here?
A: 34 nM

Q: For `CCc1cc2c(=O)c(-c3ccon3)c(N)oc2cc1OC`, which max dye-equivalent concentration is on record?
A: 23 nM

Q: For `N#Cc1cccc(NC(=O)CCC2CCCC2)c1`, which max dye-equivalent concentration is on record?
A: 1 nM

Q: For `Cc1nnc(SCc2ccc(C(=O)c3ccc(Cl)cc3)o2)n1-c1ccccc1`, which max dye-equivalent concentration is on record?
A: 1.7 nM

Q: Which max dye-equivalent concentration does the source give for `Cn1c2ccccc2c2c(C(=O)N3CCN(c4ccc(F)cc4)CC3)cn(C3CCCC3)c(=O)c21` here?
A: 2.8 nM

Q: With `CCn1c(Cc2ccccc2)nnc1SCc1nc2ccccc2c(=O)[nH]1` as the compound, how does the max dye-equivalent concentration read?
A: 3.7 nM

Q: With `CCCOc1ccc(-c2nc(N)n[nH]2)cc1` as the compound, how does the max dye-equivalent concentration read?
A: 1 nM

Q: With `Cc1nnc(SCC(=O)N2CCc3ccccc32)n1-c1ccccc1` as the compound, how does the max dye-equivalent concentration read?
A: 30 nM

Q: With `O=C(Nc1c[nH]c(=O)[nH]c1=O)Oc1ccccc1` as the compound, how does the max dye-equivalent concentration read?
A: 1 nM

Q: Which max dye-equivalent concentration does the source give for `COC(=O)c1c(NC(=O)CSc2nncs2)sc2c1CCCCC2` here?
A: 57 nM

Q: Which max dye-equivalent concentration does the source give for `CCCCN(CCCC)C(=O)CCS(=O)(=O)c1ccc2c(c1)n(C)c(=O)c(=O)n2C` here?
A: 16 nM

Q: For `COc1cc(NS(=O)(=O)c2ccc(NC(C)=O)cc2)cc(OC)c1`, which max dye-equivalent concentration is on record?
A: 2 nM

Q: Which max dye-equivalent concentration does the source give for `COc1ccc(S(=O)(=O)N2CCN(c3ncnc4c(-c5ccccc5)nsc34)CC2)cc1` here?
A: 45 nM

Q: Which max dye-equivalent concentration does the source give for `C#CCN1C(=O)C(O)(CC(=O)c2cc(OC)ccc2OC)c2ccccc21` (stereo unspecified) here?
A: 44 nM

Q: With `COc1ccc2c(c1)C(C)=CC(C)(C)N2C(=O)CNCc1ccc2c(c1)OCO2` as the compound, how does the max dye-equivalent concentration read?
A: 27 nM

Q: For `CN(C)Cc1c(C#N)c2ccccc2n1C`, which max dye-equivalent concentration is on record?
A: 1 nM

Q: Which max dye-equivalent concentration does the source give for `CN1CCCC(OC(=O)COc2ccc(Br)cc2)C1` (stereo unspecified) here?
A: 2.1 nM

Q: With `Fc1ccc2nc(Nc3nc4c(s3)CCCC4)sc2c1` as the compound, how does the max dye-equivalent concentration read?
A: 34 nM

Q: With `Cc1n[nH]c(C)c1S(=O)(=O)N1CCCC(C(=O)NCC2COc3ccccc3O2)C1` (stereo unspecified) as the compound, how does the max dye-equivalent concentration read?
A: 15 nM

Q: Which max dye-equivalent concentration does the source give for `CCON=C1C(C)(C)C(C)(C)C(C)(C)C1(C)C` here?
A: 1 nM

Q: Which max dye-equivalent concentration does the source give for `CC(C)c1ccc(N2CC(C(=O)Nc3nccs3)CC2=O)cc1` (stereo unspecified) here?
A: 1 nM

Q: With `Cc1nc(NC(=O)CCC(=O)O)sc1C(=O)N(C)C` as the compound, how does the max dye-equivalent concentration read?
A: 1 nM

Q: Which max dye-equivalent concentration does the source give for `Cc1nc2ncnn2c(C)c1CCC(=O)N1CCN(C(=O)c2ccco2)CC1` here?
A: 1 nM

Q: With `CN1CCc2c(sc3c2c(NCc2ccco2)nc2nnnn23)C1` as the compound, how does the max dye-equivalent concentration read?
A: 1 nM

Q: With `CCN(C(=O)CSc1ncn[nH]1)c1cccc2ccccc12` as the compound, how does the max dye-equivalent concentration read?
A: 1 nM

Q: With `Cc1nn(-c2ccccc2)c2sc(C(=O)N(Cc3ccco3)C(C)C(=O)NC(C)(C)C)cc12` (stereo unspecified) as the compound, how does the max dye-equivalent concentration read?
A: 1 nM

Q: Which max dye-equivalent concentration does the source give for `COc1ccc2c(c1)CCc1c(C(=O)Nc3c(C)n(C)n(-c4ccccc4)c3=O)noc1-2` here?
A: 1 nM

Q: With `Cc1cc2ccccc2n2c(SCC(=O)N3CCN(C(=O)c4ccco4)CC3)nnc12` as the compound, how does the max dye-equivalent concentration read?
A: 3.8 nM

Q: For `CCSc1nc2c(c(=O)[nH]1)C(c1cccnc1)C(C(=O)OC(C)C)=C(C)N2` (stereo unspecified), which max dye-equivalent concentration is on record?
A: 29 nM
